Bioassay records deposited in PubChem by Sanford-Burnham Center for Chemical Genomics.
Rows were chosen to be rich in hits. Some 28% of all compounds tested hit in one or more screens of this group.
CYP2C19 act = cytochrome P450 2C19 (human) activation; P33261; recombinant CYP2C19, luciferin-H EGE luminescence; active compounds read high; 0 = fully inhibited enzyme, 1 = untreated enzyme; activation factor at 5 µM; 96,000 tested, under 10 active; AID 1025;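 active = activation factor of at least 2 at 5 µM in the primary screen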;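 also: 0 = wells with 2.5 mM tranylcypromine and 1 = vehicle-only wells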
CYP2C9 activ = activators of human CYP2C9; recombinant CYP2C9, luciferin-H conversion, luminescence; active compounds read high; factor 1 = untreated enzyme, 0 = blocked; 96,000 tested, 1.4% active; P11712; activation factor at 5 µM; AID 1024;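 active = activation factor of 2 or more for CYP2C9 at a 5 µM dose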;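 also: 0 = sulfaphenazole-blocked wells and 1 = vehicle-only wells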
CYP2C19 inh = blocks human cytochrome P450 2C19 | P33261 | CYP2C19 Supersomes, luciferin-H EGE luminescence, 30 min | inhibition, % at 5 µM | 96,000 tested, 21% active | AID 778;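 active = CYP2C19 inhibition above a set limit at 5 µM in the primary screen, cut at about 50% in these data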;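 also: plate controls were negative control wells for no effect and 2.5 mM tranylcypromine positive control for full effect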
CYP2C9 inhib = inhibitors of human CYP2C9; CYP2C9 Supersomes, luciferin-H conversion, luminescence; 96,000 tested, 20% active; P11712; inhibition, % at 5 µM;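 active = blocking of liver enzyme CYP2C9 beyond about 50% at 5 µM, limit read from the data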
Pyk2 oligo antag = Pyk2 (human) oligomerization antagonism. Q293 cells, Pyk2 FERM NanoBiT luminescence; active compounds read low. z-score (the deposit names both 25 µM and 10 µM). 99,000 tested, 0.83% active;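 active = Z-score of -3 or lower, scaled per plate to the spread of control and sample wells; inactive = z-score above -3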;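 also: negative z-score means lost luminescence so less FERM oligomerization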
Target sequence (Q14289 whole entry, looked up): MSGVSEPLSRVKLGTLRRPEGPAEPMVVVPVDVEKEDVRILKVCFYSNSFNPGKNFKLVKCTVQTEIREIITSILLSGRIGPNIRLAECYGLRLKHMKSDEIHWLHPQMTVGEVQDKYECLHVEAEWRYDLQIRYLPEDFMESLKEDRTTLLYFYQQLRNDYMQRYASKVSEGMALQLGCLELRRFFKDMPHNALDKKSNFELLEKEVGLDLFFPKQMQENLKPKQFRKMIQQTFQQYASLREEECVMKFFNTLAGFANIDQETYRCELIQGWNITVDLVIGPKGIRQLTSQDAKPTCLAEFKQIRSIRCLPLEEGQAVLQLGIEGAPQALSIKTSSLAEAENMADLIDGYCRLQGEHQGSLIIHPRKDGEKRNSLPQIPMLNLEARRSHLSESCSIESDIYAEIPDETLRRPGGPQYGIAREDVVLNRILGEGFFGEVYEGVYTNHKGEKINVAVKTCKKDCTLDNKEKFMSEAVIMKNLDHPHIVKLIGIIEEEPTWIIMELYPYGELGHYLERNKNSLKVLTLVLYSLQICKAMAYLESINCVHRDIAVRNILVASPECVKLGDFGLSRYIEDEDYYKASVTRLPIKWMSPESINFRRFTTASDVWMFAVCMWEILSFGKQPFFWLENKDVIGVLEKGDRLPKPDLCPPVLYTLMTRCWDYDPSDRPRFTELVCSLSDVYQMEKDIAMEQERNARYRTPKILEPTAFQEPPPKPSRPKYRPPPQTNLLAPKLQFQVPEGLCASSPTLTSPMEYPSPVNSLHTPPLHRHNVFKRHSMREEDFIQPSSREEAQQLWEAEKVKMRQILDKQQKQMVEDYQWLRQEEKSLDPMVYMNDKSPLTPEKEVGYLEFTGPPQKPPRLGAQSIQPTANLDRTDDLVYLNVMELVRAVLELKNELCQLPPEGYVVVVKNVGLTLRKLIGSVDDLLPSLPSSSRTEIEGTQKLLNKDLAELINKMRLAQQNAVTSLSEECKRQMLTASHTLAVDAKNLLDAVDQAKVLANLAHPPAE
* = called active by the depositor.

Screening COC(=O)c1cc(NC(=O)Cc2ccccc2[N+](=O)[O-])cc(C(=O)OC)c1 returned CYP2C19 act 1.1, CYP2C9 activ 0.2, CYP2C19 inh -6, CYP2C9 inhib 79* and Pyk2 oligo antag -1.1.
Screening CCS(=O)(=O)c1nc2ccccc2n1Cc1ccccc1Cl returned CYP2C19 act 0.1, CYP2C9 activ 0.4, CYP2C19 inh 91* and CYP2C9 inhib 62*.
O=S(=O)(c1ccc(F)cc1)N1CCn2c(nc3ccccc32)C1 was read as CYP2C19 act 0.6, CYP2C9 activ 0.9, CYP2C19 inh 44 and CYP2C9 inhib 15.
`COc1ccc(C2N(S(=O)(=O)c3ccccc3)CCN2S(=O)(=O)c2ccc(C)cc2)cc1` (stereo not drawn) gave CYP2C19 act 0.1, CYP2C9 activ 0.4, CYP2C19 inh 86*, CYP2C9 inhib 65* and Pyk2 oligo antag 0.18.
COc1cccc(CN(CC(=O)NC2CCCC2)C(=O)Cn2nnc(-c3cccs3)n2)c1 was read as CYP2C19 act 0.3, CYP2C9 activ 0, CYP2C19 inh 66*, CYP2C9 inhib 97* and Pyk2 oligo antag 0.13.
`CCCCC(c1nnnn1Cc1ccco1)N1CCN(C(=O)c2ccco2)CC1` (stereo not drawn) gave CYP2C19 act 0.1, CYP2C9 activ 0.5, CYP2C19 inh 85*, CYP2C9 inhib 51* and Pyk2 oligo antag -0.99.
For COc1ccc(-c2cc3ccccc3n2CC(O)CN2CCOCC2)cc1 (stereo not drawn) the results were CYP2C19 act 0, CYP2C9 activ 0.4, CYP2C19 inh 95*, CYP2C9 inhib 63* and Pyk2 oligo antag 0.6.
Screening CCOc1ccc(C(CC(=O)O)NC(=O)C23CC4CC(CC(C4)C2)C3)cc1 (stereo not drawn) returned Pyk2 oligo antag 1.1.
`CCOc1cc(S(=O)(=O)NCc2ccccn2)c(C)cc1C` gave CYP2C19 act 0.4, CYP2C9 activ 0.8, CYP2C19 inh 59* and CYP2C9 inhib 19.
`COc1ccc(CNC(=S)Nc2ccccc2C)cc1` gave CYP2C19 act 0, CYP2C9 activ 0.9, CYP2C19 inh 98*, CYP2C9 inhib 7 and Pyk2 oligo antag -0.06.
`CCOc1ncccc1C(=O)OCC(=O)Nc1c(C)cc(C)cc1C` gave CYP2C19 act 0.4, CYP2C9 activ 0.6, CYP2C19 inh 60*, CYP2C9 inhib 44 and Pyk2 oligo antag 0.19.
For C=CCNC(=O)c1ccccc1NC(=O)c1ccccc1C the results were Pyk2 oligo antag 0.67.
CC1(C)Cc2cccc(OCC(=O)Nc3cccnc3)c2O1 was read as CYP2C19 act 0.7, CYP2C9 activ 0.8, CYP2C19 inh 28, CYP2C9 inhib 19 and Pyk2 oligo antag 0.14.
For CCN1C=CC2=C(C#N)C(N)C(C#N)(C#N)C(c3ccccc3C(F)(F)F)C2C1 (stereo not drawn) the results were Pyk2 oligo antag -0.32.
Screening NS(=O)(=O)c1ccc(CCNC2CC(=O)N(CCc3ccccc3)C2=O)cc1 (stereo not drawn) returned CYP2C19 act 1.1, CYP2C9 activ 1.2, CYP2C19 inh -12, CYP2C9 inhib -15 and Pyk2 oligo antag 0.06.
Screening CCC1Oc2ccc(C)cc2N(CC(=O)NCC2COc3ccccc3O2)C1=O (stereo not drawn) returned CYP2C19 act 0.1, CYP2C9 activ 0.6, CYP2C19 inh 93* and CYP2C9 inhib 38.
`N#CCCn1cnc2c(=S)nc[nH]c21` gave CYP2C19 act 1.1, CYP2C9 activ 1.1, CYP2C19 inh -5, CYP2C9 inhib -8 and Pyk2 oligo antag 0.96.
`CC(CC(C)C(=O)N1CCOCCN(C(=O)C(C)CC(C)C(=O)O)CCOCC1)C(=O)O` (stereo not drawn) gave CYP2C19 act 0.9, CYP2C9 activ 1, CYP2C19 inh 6, CYP2C9 inhib 2 and Pyk2 oligo antag 1.5.
CCOC(=O)c1[nH]c2c(c1C)C(=O)CC(c1ccc(OCC)c(OC)c1)C2 (stereo not drawn) was read as CYP2C19 act 0.2, CYP2C9 activ 0.1, CYP2C19 inh 76*, CYP2C9 inhib 90* and Pyk2 oligo antag 0.35.
Screening COc1ccc(C(=O)NC(C)c2nnc(SCC(=O)Nc3nc(C)cs3)n2C)cc1 (stereo not drawn) returned CYP2C19 act 0.9, CYP2C9 activ 0.9, CYP2C19 inh 11, CYP2C9 inhib 12 and Pyk2 oligo antag 0.16.
Screening N#CCSc1nnc(Cc2ccc3c(c2)OCO3)o1 returned CYP2C19 act 0.8, CYP2C9 activ 1, CYP2C19 inh 16, CYP2C9 inhib -1 and Pyk2 oligo antag 0.55.
Screening CCC(=O)NC(Nc1ncc(C)s1)(C(=O)OC)C(F)(F)F (stereo not drawn) returned Pyk2 oligo antag 0.62.
Cc1cc(C)n(-c2cc(N3CCN(C(=O)c4cccc(F)c4)CC3)ccc2[N+](=O)[O-])n1 was read as Pyk2 oligo antag -0.51.
Screening CC1CCC(NC(=O)C2CCN(c3cnccn3)CC2)CC1 (stereo not drawn) returned CYP2C19 act 0.5, CYP2C9 activ 1.1, CYP2C19 inh 53*, CYP2C9 inhib -11 and Pyk2 oligo antag 0.74.
`O=C1NCCCC2c3c(cc(Br)c(O)c3Br)OC12N1CCCCC1` (stereo not drawn) gave CYP2C19 act 0, CYP2C9 activ 0.6, CYP2C19 inh 97*, CYP2C9 inhib 44 and Pyk2 oligo antag 0.32.
CS(=O)(=O)N1CCC(C(=O)NCc2ccc(F)cc2Cl)CC1 was read as CYP2C19 act 1, CYP2C9 activ 1, CYP2C19 inh 2, CYP2C9 inhib -5 and Pyk2 oligo antag 0.14.
For COc1ccc(NC(=O)CC2C(=O)N(c3cccc(OC)c3)C(=O)N2C2CCCCC2)cc1 (stereo not drawn) the results were CYP2C19 act 0.9, CYP2C9 activ 1, CYP2C19 inh 8, CYP2C9 inhib 0 and Pyk2 oligo antag -0.95.
For O=C(CSc1nnnn1-c1ccccc1)Nc1nsc(-c2ccc(Cl)cc2)n1 the results were CYP2C19 act 0.3, CYP2C9 activ 2.8*, CYP2C19 inh 75*, CYP2C9 inhib -177 and Pyk2 oligo antag -0.64.
Cn1nc([N+](=O)[O-])nc1Sc1nnc(-c2ccccc2)o1 was read as CYP2C19 act 0.8, CYP2C9 activ 0.5, CYP2C19 inh 19, CYP2C9 inhib 52* and Pyk2 oligo antag -0.09.
`CC(NC(=O)CCSc1nc(-c2ccc3c(c2)OCO3)cc(C(F)(F)F)n1)c1ccccc1` (stereo not drawn) gave CYP2C19 act 0.2, CYP2C9 activ 0.2, CYP2C19 inh 81*, CYP2C9 inhib 83* and Pyk2 oligo antag 0.05.
For CCCCn1c(SCC(=O)Nc2cc(C)[nH]n2)nc2ccsc2c1=O the results were CYP2C19 act 0.7, CYP2C9 activ 0.3, CYP2C19 inh 28, CYP2C9 inhib 72* and Pyk2 oligo antag -1.5.
`CCN(CC)c1ccc(C(=O)OCC(=O)N2CCN(c3ccccc3)CC2)cc1` gave CYP2C19 act 0.9, CYP2C9 activ 0.9, CYP2C19 inh 7, CYP2C9 inhib 6 and Pyk2 oligo antag 0.51.
